# Experimental data published in PubChem BioAssay AID1986 (Sanford-Burnham Center for Chemical Genomics, 2009).
# Hit rate of the full screen: of about 290,000 compounds, about 890 (0.31%) were called active. Cut-off read from the data, not from the text of the source: active = inhibition mostly above about 52% (no sharp cut-off); inactive = mostly below about 76%. The sample as a whole holds a higher share of actives than the screen did.
# Assay: cell-free HIV fusion peptide-binding blockers – biochemical, uHTS, fluorescence dequenching, primary screen (AID 1986)
# Conditions: 30 min, stronger effect = higher value
# [1] = measured here: repeat confirmation average inhibition, at 18.6 µM
SMILES,inhibition (at 20 µM),inhibition [1] [%]
Cc1nc(Oc2cccc(Cl)c2)c2oc3ccccc3c2n1,-0.8% (inactive),–
COc1ccc(C(=O)N2C(=S)NC(=O)/C2=C\c2ccc(C)cc2)cc1,43.1% (inactive),–
COC(=O)c1cc2ccccc2c(-c2c(OC)c(C(=O)OC)cc3ccccc23)c1OC,-0.9% (inactive),–
N#CC(c1ccccc1)C1CCN(Cc2ccccc2)CC1 (stereo unspecified),0.8% (inactive),–
Cc1ccc(C)c(C(=O)CSc2nc3ccccc3c(=O)[nH]2)c1,1.9% (inactive),–
CCOC(=O)c1c(NC(=O)CSc2ncn[nH]2)sc(C(=O)NC)c1C,-0.5% (inactive),–
CCS(=O)(=O)C1=NN2C(=N)/C(=C\c3ccc(SCc4ccco4)o3)C(=O)N=C2S1,72.8% (active),–
COc1cc(/C=C2\SC(=S)N(C(C(=O)O)c3ccccc3)C2=O)ccc1O (stereo unspecified),47.4% (inactive),–
CN(CCc1ccccn1)C1CCCN(S(=O)(=O)c2ccc(F)c(Cl)c2)C1 (stereo unspecified),-0.2% (inactive),–
COc1ccc(C(=O)NCc2nnc(SCC(=O)Nc3ccccc3F)o2)cc1,-1.8% (inactive),–
Cc1ccc2nc3c(c(Nc4cccc(O)c4)c2c1)CCC3,-1.7% (inactive),–
O=C(NCCCCc1ccccc1)C1CCCC1,-0.4% (inactive),–
O=C(CCl)Nc1cc(S(=O)(=O)N2CCOCC2)ccc1N1CCOCC1,1% (inactive),–
COc1ccc(-c2cc(C(=O)Nc3ccc(S(=O)(=O)Nc4onc(C)c4C)cc3)c3ccccc3n2)cc1,64.1% (inactive),40.8
COc1cc(/C=C2/SC(=Nc3ccc(O)cc3)NC2=O)cc(OC)c1O,-2.4% (inactive),–
N#Cc1c(N)sc2c1CCCCCC2,-2% (inactive),–
O=C(O)CN1C(=O)/C(=C\c2ccccc2OCc2ccc(Cl)cc2)SC1=S,45.9% (inactive),–
Cc1ccc(S(=O)(=O)c2cc3c(=O)n4ccccc4nc3n(CCc3ccccc3)c2=N)cc1,25% (inactive),–
CCN(CC)S(=O)(=O)c1ccc(C(=O)/C=C/c2ccc(-c3ccc([N+](=O)[O-])cc3)o2)cc1,73.1% (active),88.1
O=C(Nc1cccc(C(=O)N2CCCCC2)c1)c1ccccc1Br,-1.4% (inactive),–
CCN1CCc2c(sc(NC(=S)NC(=O)c3ccccc3)c2C#N)C1,26.3% (inactive),–
S=c1[nH]nc(-c2ccco2)n1/N=C/C=C/c1ccco1,65.9% (active),–
COc1cc(/C=C2/SC(=S)N(Cc3ccccc3)C2=O)ccc1O,6% (inactive),–

SMILES,inhibition (at 20 µM),inhibition [1] [%]
CCN1C(=O)/C(=C\c2ccc(-c3cccc(C(=O)OC)c3)o2)SC1=Nc1ccc(C(=O)O)cc1,51.6% (inactive),8.6
CCOC(=O)C1CCN(C(=O)Nc2ccc3nc(-c4ccco4)c(-c4ccco4)nc3c2)CC1,68.6% (active),–
Cc1ccc(C(=O)/C=C/c2ccc(-c3ccc(C)cc3)o2)cc1,21.5% (inactive),–
Cc1ccccc1-n1ncc2c1CC(C)(C)CC2NC(=O)c1cn[nH]c1C (stereo unspecified),-0.7% (inactive),–
CCOC(=O)Cn1c(=N)n(CCOc2ccc(F)cc2)c2ccccc21,0% (inactive),–
CC(=O)Nc1ccc(S(=O)(=O)Nc2nc3ccccc3nc2Nc2ccc(S(N)(=O)=O)cc2)cc1,37.9% (inactive),–
C=Cn1cc[n+](CC(=O)c2ccc(OC)cc2)c1,-0.9% (inactive),–
COCC1CCN(C(=O)c2cc(COc3ccc(C)c(C)c3)on2)C1 (stereo unspecified),0.9% (inactive),–
CCOC(=O)C(NC(C)=O)(Nc1ccc(S(=O)(=O)Nc2cc(C)on2)cc1)C(F)(F)F (stereo unspecified),3.7% (inactive),–
COc1cc(/C=C2/SC(=O)NC2=O)ccc1Oc1ccc([N+](=O)[O-])cc1[N+](=O)[O-],74.1% (inactive),9.9
O=c1c(/C=N/O)c(Nc2ccccc2)nc2ccccn12,-2.7% (inactive),–
Cc1nn(C)cc1CNC(=O)c1cccc(F)c1,-1.7% (inactive),–
COc1cc(/C=C2/C(=O)NN(c3ccc(Cl)c(Cl)c3)C2=O)cc([N+](=O)[O-])c1O,50.8% (active),–
NC(=O)CSc1nc(C23CC4CC(CC(C4)C2)C3)nc2ccccc12,-1.1% (inactive),–
CN1CC=C2C(C#N)=C(N)C(C#N)(C#N)[C@H](c3cccs3)[C@H]2C1,25.9% (inactive),–
O=C1C=C(Nc2ccc(Cl)cc2)C(=O)N1c1ccc(Cl)cc1,54.8% (active),–
CCN(CC)C(=O)Cn1c(C)c(/C=C/c2cc[n+](C)cc2)c2ccccc21,115% (active),54.5
Cc1ccc(/C=C2\Oc3c(ccc(O)c3CN3CCN(CCO)CC3)C2=O)cc1,35.2% (inactive),–
CC(C)[C@@H]1NC(=O)N(c2ccc(Oc3ccccc3)cc2)C1=O,-2.5% (inactive),–
O=C(NC(=S)Nc1ccc(CN2CCCCC2)cc1)c1ccco1,0.8% (inactive),–
N#C/C(=C/c1ccc(N2CCOCC2)o1)C(=O)Nc1ccccc1,147% (inactive),–
CC(=O)Nc1ccc(S(=O)(=O)N2CCN(S(=O)(=O)N3CCCCC3)CC2)cc1,0.1% (inactive),–
Cc1ccc(N=C2NC(=O)/C(=C/C=C/c3ccco3)S2)cc1,52.6% (inactive),1.5

SMILES,inhibition (at 20 µM),inhibition [1] [%]
CC(C)N1CC=C2C(C#N)=C(N)C(C#N)(C#N)C(c3ccccc3)C2C1 (stereo unspecified),86.9% (active),–
O=C(NC1CCc2ccccc21)c1cc(COc2c(F)cccc2F)on1 (stereo unspecified),0.3% (inactive),–
Cc1onc(-c2ccccc2Cl)c1C(=O)N1CCCc2ccccc21,-0.5% (inactive),–
CC(=O)Nc1cccc(NC(=O)c2ccc([N+](=O)[O-])cc2Cl)c1,3.5% (inactive),–
COc1ccc(NC(=O)/C(C#N)=C\c2ccc(N3CCOCC3)o2)cc1,149% (inactive),–
CCCCCn1c(=O)[nH]c2cc(C(=O)NCCN3CCCCC3C)ccc2c1=O (stereo unspecified),0.7% (inactive),–
COc1ccc(-n2c(C)cc(/C=C3\SC(=S)N(Cc4ccco4)C3=O)c2C)cc1,38.3% (inactive),–
COC(=O)c1ccc2c(c1)C(C)(C)C(/C=C/c1ccc(OC)c(OC)c1OC)=[N+]2C,10.3% (inactive),–
CC1=C(C#N)c2nc(N)c(C#N)c(C)c2/C1=C\c1ccc(OCC(=O)O)c(Cl)c1,28% (inactive),–
CCOC(=O)/C(=C/C=C1\Sc2ccccc2N1CC)C(C)=O,114% (active),145
O=C(N/N=C/c1cc(Br)cc(Br)c1O)c1cccc(S(=O)(=O)N2CCOCC2)c1,80.2% (active),53.2
N#CC1=C(N)OC2=C(CC/C2=C\c2ccc(F)cc2)C1c1ccc(F)cc1 (stereo unspecified),73.8% (inactive),40.5
O=C(Nc1ccncc1)Nc1ccc(F)c(Cl)c1,0.5% (inactive),–
Cc1ccc(-c2nn(-c3ccccc3)cc2/C=C2\SC(=S)N(CCCCCC(=O)O)C2=O)o1,82% (active),–
CCCC1C2CN(C(C)C)CC=C2C(C#N)=C(N)C1(C#N)C#N (stereo unspecified),-3.6% (inactive),–
Cc1cc(/C=C2\SC(=S)N(Cc3ccco3)C2=O)c(C)n1-c1ccccc1,43.7% (inactive),–
Cc1ccccc1SCC(=O)Nc1cccc(C#N)c1,8.4% (inactive),–
COc1ccc(CNC(=O)Cc2cn(C)c3ccccc23)c(OC)c1,0% (inactive),–
CN1C(=S)N(c2cccnc2)C(=O)/C1=C\c1ccc(N(C)C)cc1,6.7% (inactive),–
CC(C)NC(=O)CSc1nnc(-c2ccc(S(=O)(=O)N3CCCC3)cc2)n1CC1CCCO1 (stereo unspecified),-1.1% (inactive),–
CCOC(=O)c1ccc(N=Nc2c(C)c(C#N)c(O)[nH]c2=O)cc1,4.3% (inactive),–
O=C(O)c1ccccc1NS(=O)(=O)c1cccc(-n2sc3ccccc3c2=O)c1,54.9% (active),–
CCOc1cc([N+](=O)[O-])cc2c1C(=O)Nc1ccccc1O2,104% (active),57.4

SMILES,inhibition (at 20 µM),inhibition [1] [%]
CCOC(=O)c1c(O)c2ccccc2oc1=O,-0.2% (inactive),–
Cc1c(C(=O)N2CCC(C)CC2)cccc1[N+](=O)[O-],-0.4% (inactive),–
Cc1ccc(NC(=O)c2ccc3nsnc3c2)c(Cl)c1,1.6% (inactive),–
CC1=CC2=NC(=O)/C(=C\c3cc(C)n(-c4cccc(Cl)c4)c3C)C(=N)N2O1,0.2% (inactive),–
Cc1cccc(NC(=O)CN2C(=O)CCS(=O)(=O)c3ccccc32)c1C,0% (inactive),–
N#C/C(=C\c1ccc(N2CCCCC2)o1)C(N)=O,91.9% (active),–
Nn1cnnc1SCC(=O)Nc1ccc2c(c1)OCO2,0.5% (inactive),–
O=C(CSc1nnc(C2CCCCC2)o1)Nc1ccccc1Cl,2.8% (inactive),–
N/C(=N\OC(=O)COc1ccc(Cl)cc1Cl)c1cccnc1,1.4% (inactive),–
CCOC(=O)C1=C(O)/C(=C/c2cc(OC)c(O)c(OC)c2)SC1=Nc1ccc(OC)cc1,32.3% (inactive),–
Oc1c(C=Nc2cccnc2)sc2ccccc12,1.4% (inactive),–
CCOc1ccccc1-c1c2cc(O)c(=O)cc-2oc2cc(O)c(O)cc12,118% (active),–
CN1CCN(/N=C/c2ccc(-c3ccccc3)cc2)CC1,0% (inactive),–
Oc1[nH]c2ccccc2c1N=Nc1ccccc1,146% (inactive),–
CCOc1cc(-c2nc(-c3ccncc3)no2)cc(OCC)c1OCC,0.5% (inactive),–
FC(F)(F)c1nc2cc3nc4ccccc4[nH]c3cc2n1,3.4% (inactive),–
CN(C)/C=C(/C(=O)c1ccc(Cl)c(Cl)c1)S(C)(=O)=O,0.6% (inactive),–
C=CCOC(=O)CCC(=O)Nc1cc(OC)nc(OC)n1,-0.6% (inactive),–
O=C(O)CCCNc1cc(N2CCC3(CC2)OCCO3)c2noc3c2c1C(=O)c1ccccc1-3,58.7% (active),–
COc1cccc(N=C2NC(=O)/C(=C/c3cc([N+](=O)[O-])ccc3O)S2)c1,64.2% (inactive),33
COc1cccc(/C=C2/C(=O)NN(c3ccccc3)C2=O)c1,15.8% (inactive),–
